Reference: PubChem BioAssay AID504339 (National Center for Advancing Translational Sciences (NCATS), 2011)
Screen size: about 390,000 compounds; about 17,000 (4.4%) were called active. Not shown: some 8% with an inconclusive outcome. The sample holds actives, similar compounds and a random draw of the others, so the mix is not that of the screen. Values without a mark were called inactive. Calls come from the whole dose curve; as a rule, active = well fitted inhibition curve with a large enough effect; inconclusive = small, poorly fitted or top-dose-only effect; inactive = no such curve, though single readings can be large or run the other way.

Molecular target: Lysine-specific demethylase 4A (Homo sapiens) (UniProt O75164)
Assay: qHTS Assay for Inhibitors of JMJD2A-Tudor Domain; note: nearly all actives have a fitted effect of over 50% in size
Details: AlphaScreen JMJD2A-Tudor / H3K4me3 peptide binding; series mostly up to 114 µM; activity change, negative = inhibition: at the top concentration
Source text: JMJD2A is a jumonji-domain-containing lysine demethylase that uses Fe(II) together with 2-OG to effect oxidative demethylation of histones. Methylation is one of many […] modification that affect epigenetic transcription. […] It is proposed that the functions of JmjD2A binding to the histones, is to maintain marks after they are installed and to spread the modifications by […], establishing a self-propagating cycle for rapid methylation over a large area of chromatin. […] Thus, small molecule targeting of the JMJD2A-tudor domain interaction with its target methylhistone mark is expected to enable sophisticated experiments probing the fine regulatory pathways leading to selective demethylation of a given methyllysine locus based on the methylation state of adjacent histone marks. A quantitative high throughput AlphaScreen has been developed to identify small molecule inhibitors based on a protocol published by NCGC and SGC [4].
Although AlphaScreen has significant advantages with its utility in a variety of epigenetic target assays, the primary screening data provided in this deposition should be used with caution due to the prevalence of screening artifacts. The top compound concentration tested was high (>100uM) in this assay, which increases number of actives and potential artifacts. An AlphaScreen counterscreen is highly recommended to be run against any putative actives to eliminate non-specific artifacts. Alternatively, one can use other AlphaScreen assays in PubChem to filter out promiscuous hits.
[1] Lee, J. et al. Distinct binding modes specify the recognition of methylated histone H3K4 and H4K20 by JMJD2A-tudor. Nat Struct Mol Biol. 15(1); 109-11. 2008. PMID: 18084306
[2] Yasgar, et al. Compound Management for Quantitative High-Throughput Screening. JALA. 2008 Apr;13(2):79-89. PMID: 18496600
[3] Inglese, et al. Quantitative high-throughput screening: a titration-based approach that efficiently identifies biological activities in large chemical libraries. Proc Natl Acad Sci. 1;103(31):11473-8. 2006. PMID: 16864780
[4] Quinn et al. A homogeneous method for investigation of methyl-dependent protein-protein interactions in epigenetics. Nucleic Acids Res., 38(2):e11. 2010. PMID: […]
[5] Baell,Holloway. New substructure filters for removal of pan assay interference compounds (PAINS) from screening libraries and for their exclusion in bioassays. J Med Chem. 53(7):2719-40. 2010. PMID: 20131845
NIH Molecular Libraries Probe Production Network [MLPCN]
NIH Chemical Genomics Center [NCGC]
Structural Genomics Consortium (SGC)
To each well of a 1,536w plate, 2ul of JMJD2A-Tudor (final 100nM) and 1ul biotinylated histone peptide methylated at Lys4 [b-H3(1-18)K4me3] (final 50nM) were added in 1x PBS buffer, pH 7.4, containing 0.01% Tween-20, using a nanoliter dispenser. Formation of a protein-peptide complex proceeded at room temperature for 30 min. A Kalypsys pin-tool transferred 23nl of library compound solution in DMSO to each well. Following a 30 min incubation of the protein-peptide complex with compounds at room temperature, a mixture of 40 µg/mL each streptavidin-coated donor and nickel chelate acceptor AlphaScreen beads (final 10 µg/mL) was added in a 1ul dispense for a final volume of 4ul, followed by a brief centrifugation (1000 rpm, 1 min). Plates were incubated protected from the light for 20 min at room temperature. Microplates were then read on an EnVision multilabel plate reader using the 1,536 plate HTS AlphaScreen aperture (excitation time 80 ms, measurement time 240 ms).
% is set by controls: 0 for no effect and ±100 for the full control effect; potency is the fitted concentration of half-maximal effect.

Lysine-specific demethylase 4A (Homo sapiens), sequence (O75164 whole entry, looked up, the tested form may be a part): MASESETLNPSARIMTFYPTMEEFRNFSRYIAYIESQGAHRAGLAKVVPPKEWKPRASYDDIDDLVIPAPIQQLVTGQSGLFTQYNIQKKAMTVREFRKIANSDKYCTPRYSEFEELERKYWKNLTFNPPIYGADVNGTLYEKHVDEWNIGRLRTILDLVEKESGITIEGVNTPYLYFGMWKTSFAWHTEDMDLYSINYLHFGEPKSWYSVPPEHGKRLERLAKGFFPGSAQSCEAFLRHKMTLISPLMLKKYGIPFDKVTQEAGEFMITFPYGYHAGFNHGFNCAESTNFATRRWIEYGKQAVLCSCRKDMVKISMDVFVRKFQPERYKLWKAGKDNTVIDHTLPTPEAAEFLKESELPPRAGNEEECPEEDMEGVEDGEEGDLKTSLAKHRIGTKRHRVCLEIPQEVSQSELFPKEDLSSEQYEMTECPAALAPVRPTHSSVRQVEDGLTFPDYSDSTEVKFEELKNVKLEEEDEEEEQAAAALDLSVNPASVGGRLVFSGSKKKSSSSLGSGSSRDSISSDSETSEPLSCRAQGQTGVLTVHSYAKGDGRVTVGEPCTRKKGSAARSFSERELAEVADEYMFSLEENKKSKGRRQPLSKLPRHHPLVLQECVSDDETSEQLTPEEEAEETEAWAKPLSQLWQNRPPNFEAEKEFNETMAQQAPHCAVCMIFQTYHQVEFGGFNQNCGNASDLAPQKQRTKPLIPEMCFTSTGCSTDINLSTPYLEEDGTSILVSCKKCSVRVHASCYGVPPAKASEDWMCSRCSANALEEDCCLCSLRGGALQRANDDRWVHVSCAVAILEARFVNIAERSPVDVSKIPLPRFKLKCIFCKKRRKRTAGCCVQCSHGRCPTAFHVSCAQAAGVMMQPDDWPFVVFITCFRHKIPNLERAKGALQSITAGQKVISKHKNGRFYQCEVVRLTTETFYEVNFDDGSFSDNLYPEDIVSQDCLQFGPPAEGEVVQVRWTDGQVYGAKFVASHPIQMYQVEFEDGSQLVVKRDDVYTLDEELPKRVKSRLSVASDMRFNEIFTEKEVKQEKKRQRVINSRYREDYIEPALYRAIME

Row | Compound | activity change, negative = inhibition [%] | Potency
1 | CCc1ccc(C2CC(=O)c3c([nH]c(C(=O)OCc4ccc(C)cc4)c3C)C2)cc1 (centres undefined) | -5.14 | 
2 | CCC(=O)N1CCc2cc(Br)cc(S(=O)(=O)NCc3ccc(Cl)cc3)c21 | -21.2 | 
3 | Cc1ccc(-n2c(=O)c3cccnc3n2CC(=O)Nc2ccccc2C(F)(F)F)cc1C | 23.7 | 
4 | CCc1ccc(S(=O)(=O)Nc2cc3c(C(=O)OCc4ccccc4)c(C)oc3c3ccccc23)cc1 | -19 | 
5 | Cc1cccc(-n2c(C)cc(/C=N/NC(N)=S)c2C)c1 |  | 56.2 µM (active)
6 | COc1ccc(NC(=O)c2sc3nc[nH]c(=O)c3c2C)cc1 | -27.1 | 
7 | COc1ccc(S(=O)(=O)NCc2cccn2Cc2cccc(C)c2)cc1Cl |  | inactive
8 | CCn1c(SCC(=O)c2ccc3ccccc3c2)nnc1-c1cccs1 |  | 79.4 µM (active)
9 | Clc1ccccc1-c1cc(COc2ccc3ccccc3c2)no1 | 186 | 
10 | COc1ccc(OC)c(CNC(=O)Cn2nc(C)c3c(C)n(-c4ccccc4)nc3c2=O)c1 | 0.345 | 
11 | CCOc1ccc(OCC)c(NC(=O)c2cc(C)nc3c2c(C)nn3-c2cccc(Cl)c2C)c1 | 2.27 | 
12 | CCc1ccc(Sc2cc(C(=O)NCCCOC(C)C)c3ccccc3n2)cc1 | 15.6 | 
13 | O=C(CC1Sc2ccccc2NC1=O)NNc1ccc(Cl)c(Cl)c1 (centres undefined) | -9.09 | 
14 | C/C=C(\C)C(=O)N1CC2(CC(c3cccc(NC(=O)CCCCC)c3)=NO2)C[C@@H]1C(N)=O (some centres undefined) | -18.7 | 
15 | Cc1c(C)n(Cc2ccc(Cl)cc2)c2ccc(C(=O)NCCCN3CCOCC3)cc12 |  | 89.1 µM (active)
16 | Cc1cc(NC(=O)CSc2ncc(C(=O)Nc3ccc(Cl)cc3)c(=O)n2C)no1 | 3.57 | 
17 | O=c1cc(CO)oc(C(Nc2cccc(C(F)(F)F)c2)c2ccccn2)c1O (centres undefined) |  | 56.2 µM (active)
18 | Cc1ccc(F)cc1NC(=O)CCSc1nc(-c2ccco2)cc(C(F)(F)F)n1 | -14.1 | 
19 | CCCn1c(NCc2ccc(N(CC)CC)cc2)nc2ccccc21 |  | 39.8 µM (active)
20 | Cc1ccc(CSc2oc(-c3cccs3)nc2S(=O)(=O)c2ccc(C)cc2)cc1 | -1.37 | 
21 | Brc1ccccc1C1N=C(c2ccccc2)NO1 (centres undefined) | 16.5 | 
22 | CCCNC(=O)c1ccc2c(c1)ncn2-c1ccc(C)cc1C | -20.8 | 
23 | CCCCN1C(=O)C(C)=C(C)C1OCCc1ccc(OC)c(OC)c1 (centres undefined) | -2.62 | 
24 | C=CCc1ccc(OCC(O)CN2CCN(Cc3ccccc3)CC2)c(OC)c1 (centres undefined) | -8.7 | 
25 | Cc1cc(C)cc(C(=O)NC2C(=O)N3C(C(=O)O)=C(CSc4nnc(C)s4)CSC23)c1 (centres undefined) |  | 79.4 µM (active)

Row | Compound | activity change, negative = inhibition [%] | Potency
26 | O=C(CC1Oc2ccccc2NC1=O)NCc1ccc(F)cc1 (centres undefined) | 3.64 | 
27 | Cc1ccc(NC(=O)C2CC2)cc1S(=O)(=O)N1CCOCC1 | -17.9 | 
28 | COCCn1c(SCC(=O)Nc2nc(C)cs2)nnc1C(C)C | -6.34 | 
29 | Cc1cccc(NC(=O)CSc2nc3c([nH]c4ccccc43)c(=O)n2-c2cc(C)cc(C)c2)c1 | -2.26 | 
30 | CCOC(=O)c1cc2c(=O)n3ccccc3nc2n(CC2CCCO2)c1=NC(=O)c1ccc(C(C)(C)C)cc1 (centres undefined) | 7.85 | 
31 | COC(=O)CCSc1nccn1Cc1ccccc1 |  | 35.5 µM (active)
32 | CCCCN(CC)CCCNC(=O)c1nn(C)c2c1CSc1ccccc1-2 | 6.62 | 
33 | CCCCOc1ccc(CNC(=O)c2ccc3c(c2)N(C)C(=O)C2CCCCN32)cc1 (centres undefined) | -30 | 
34 | CCOC(=O)c1c(C)oc2nc(C)nc(N(CC(C)C)CC(C)C)c12 | -5.5 | 
35 | CSCc1nnc(NC(=O)c2ccc(S(=O)(=O)N3CCCCC3C)cc2)o1 (centres undefined) |  | 50.1 µM (active)
36 | Cc1ccccc1CNC(=O)CSc1nnc(C)c2c(C)n(-c3ccccc3)nc12 | -0.345 | 
37 | COc1ccc2c(c1)c(N1CCCC1=O)c(C(=O)Nc1ccccc1C(F)(F)F)n2C | -2.07 | 
38 | C=CCc1cc(C)ccc1OCCCn1ccnc1 |  | 20 µM (active)
39 | CCOC(=O)C1CCN(Cc2nnc(-c3cccc(Br)c3)o2)CC1 | 1.67 | 
40 | CCCS(=O)(=O)C(=C1Nc2ccccc2N1)S(=O)(=O)CCC | -0.758 | 
41 | COc1cc(/C=C/C(=O)OCC(=O)NC(=O)NCc2ccccc2)ccc1OCC#N | -14.3 | 
42 | CC(=O)c1ccc(NC(=O)COc2ccccc2-c2nc(-c3ccccc3)no2)cc1 | -25.5 | 
43 | Clc1c(OCCCn2ccnc2)ccc2ccccc12 |  | 56.2 µM (active)
44 | COc1ccc(N2CCN(C(=O)c3cccs3)CC2)cc1 | -25.6 | 
45 | COc1ccc(CCNc2ncnc3c2cnn3-c2ccc(C)cc2)cc1 | -3.98 | 
46 | COc1ccccc1/C=C/C=N/NC(=O)CN1CCN(Cc2ccccc2)CC1 | -5.42 | 
47 | COc1ccccc1CNC(=O)C(=O)NCC(c1cccs1)S(=O)(=O)c1cccs1 (centres undefined) | -17.5 | 
48 | Fc1ccc(/C=N/n2c(COc3ccccc3)n[nH]c2=S)cc1 |  | 56.2 µM (active)
49 | Cc1ccccc1OCC(=O)Nc1c(C(=O)Nc2ccccc2F)oc2ccccc12 | -2.65 | 
